The list is not random: actives were taken first. Their share in the collection is about 12%.
Lmaj promast – Leishmania major promastigote growth inhibition, primary screen | Leishmania major promastigotes, resazurin fluorescence viability | inhibition, % at 10 µM | hit rate 9% among 200,000 | AID 1063, 2008; in the data active means inhibition above about 50%;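 further: promastigotes grown with compound for 44 hours at 28 °C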
ROMK mod – ROMK potassium channel modulators, primary screen, cell-based, thallium flux, MLSMR library | hit rate 2% among 130,000 | B-score at 10 µM | AID 1918, 2009 | ATP-sensitive inward rectifier potassium channel 1 (Homo sapiens), P48048 | Tet-inducible ROMK, thallium flux fluorescence; actives lie on both sides;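 active means signal ratio slope over the read window, or its plate-corrected B-score, at least 3 SD from the plate mean, either direction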;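 further: B-score of the F/F0 ratio slope over 7 to 12 s after thallium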
Target sequence (P48048 whole entry, looked up): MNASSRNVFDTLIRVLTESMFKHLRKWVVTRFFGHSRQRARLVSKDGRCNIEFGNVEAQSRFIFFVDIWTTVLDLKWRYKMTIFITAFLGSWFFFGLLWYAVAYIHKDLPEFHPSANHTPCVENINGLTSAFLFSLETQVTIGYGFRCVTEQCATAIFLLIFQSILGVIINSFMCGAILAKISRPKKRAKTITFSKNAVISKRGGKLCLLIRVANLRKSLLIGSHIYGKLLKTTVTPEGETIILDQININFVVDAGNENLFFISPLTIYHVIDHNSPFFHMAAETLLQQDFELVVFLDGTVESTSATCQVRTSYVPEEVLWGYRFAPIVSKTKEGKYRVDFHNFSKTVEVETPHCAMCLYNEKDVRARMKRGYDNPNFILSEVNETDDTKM
Insulin prom up – insulin promoter activators in MIN6 cells, imaging, high-content screening, mouse beta cells; MIN6 insulin promoter-GFP reporter; hits give high values; z-score at 5 µM; hit rate 0.3% among 190,000;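 active means z-score above 3 at 5 µM with at least 500 cells counted in the well; inconclusive means wells under 500 cells, flagged as cytotoxic or low count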
KCC2 mod – KCC2 cotransporter modulators, thallium flux, primary screen, cell-based, HEK293 KCC2, FluoZin-2 fluorescence, MLSMR; KCC2 cells, thallium flux FluoZin-2 fluorescence; hit rate 2.2% among 190,000; AID 1456, 2008; Solute carrier family 12 member 5 (Homo sapiens), Q9H2X9; B-score of Tl+ flux slope (higher = more flux/activation; lower = inhibition) at 10 µM;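 active means thallium flux slope and its plate-corrected score both differing from the plate sample mean at a set confidence after two filtering rounds, in either direction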;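 further: slope of fluorescence scaled to starting intensity during 10 to 20 s after thallium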
WT yeast gro inh – growth inhibition of WT strain, primary screen, mitochondrial fusion inhibitor project, WT and mutant strains, chemical genetic; mitochondrial fusion phenotypic screen; inhibition, % at 10 µM; hit rate 2.1% among 190,000; AID 1362, 2008; in the data active means inhibition above about 58%; tested in S. cerevisiae
INS promoter inh – inhibitors of insulin promoter-driven GFP, primary screen, imaging, TRM-6 cells (human fetal islet line), eGFP reporter, cell count; reporter expression induced with tamoxifen; inhibition, % at 2 µM; hit rate 0.9% among 130,000;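 active means inhibition above the mean plus 3 SD, with well images judged a real hit on visual review, cut at about 60% in these data, passing the limit was not always enough; inconclusive means inhibition over the cutoff but images rejected on review; inactive means inhibition not above the cutoff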
KCC2 secondary – KCC2 modulators in sodium-free buffer, confirmation, cell-based, HEK293 KCC2, thallium flux, secondary assay. FluoZin2 fluorescence; hits give high values. AID 1713, 2009. shares compounds with KCC2 mod. hit rate 15% among 3,700. normalised thallium flux (F/F0 slope) at 10 µM;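 active means thallium flux slope above the same plate's solvent-only control mean plus 3 SD; inconclusive means the two replicate wells disagree; inactive means no significant difference from solvent-only control wells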
KCC2 bumet counter – thallium flux persisting under bumetanide in KCC2 cells, confirmation, counter-screen for KCC2 modulator project, cell-based, HEK293 KCC2, FluoZin2, secondary assay 3; shares compounds with KCC2 mod; normalized thallium flux at 10 µM; HEK293-KCC2 + bumetanide/ouabain; hits give high values; hit rate 49% among 3,700;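 active means thallium entry rate above the same plate's blocked-transporter control wells by more than 3 SD; inconclusive means the two repeat wells disagree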;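 further: raw slope of fluorescence over initial fluorescence between 10 and 20 s after thallium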
KCC2 secondary2 – KCC2 modulators without ouabain present, confirmation, cell-based, HEK293 KCC2, thallium flux, FluoZin2, secondary assay 2. shares compounds with KCC2 mod. thallium flux FluoZin2 fluorescence; actives lie on both sides; F/F0 rise rate, 10–20 s post-thallium. normalized thallium flux at 10 µM. hit rate 23% among 3,700;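 active means thallium flux slope more than 3 SD above or below the plate's solvent-only control mean, mostly below; inconclusive means the two repeat wells disagreed; inactive means no significant shift from solvent-only controls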;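 further: raw slope with 0.1% DMSO as baseline and bumetanide as block control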
HEK293 Tl flux – thallium flux modulation in parental HEK cells, confirmation, counter-screen for KCC2 modulator project, cell-based, counterscreen 1; thallium flux rate (normalised fluorescence) at 10 µM; hit rate 46% among 3,700; shares compounds with KCC2 mod; HEK293 parental cells, thallium flux FluoZin2, ouabain; baseline-ratio fluorescence slope, 10–20 s after thallium;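 active means thallium flux rate significantly above the same plate's solvent-only control wells, beyond their mean plus 3 SD; inconclusive means the two replicate wells gave conflicting results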
KCC2 ouabain – KCC2 inhibitors and activators, ouabain retest, confirmation, HEK-KCC2 cells; raw Tl+ flux slope (below DMSO = inhibition, above = activation) at 10 µM; shares compounds with KCC2 mod; AID 1717, 2009; HEK293-KCC2, thallium flux FluoZin2 fluorescence; bidirectional: low = inhibitor, high = activator; hit rate 48% among 3,700;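 active means thallium flux slope beyond 3 SD from same-plate DMSO control mean in most replicates, usually higher, sometimes lower; inconclusive means repeat tests gave conflicting results; inactive means no significant difference from controls in most replicates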;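 further: slope of initial-normalized fluorescence between seconds 10 and 20 after thallium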
HEK293 Tl flux2 – native HEK Tl+ uptake effects, second counter-screen – HEK cells, counterscreen 2, counter-screen for KCC2 modulator project, confirmation; shares compounds with KCC2 mod; HEK293 parental, thallium flux FluoZin-2 fluorescence slope; thallium flux slope at 10 µM; hit rate 33% among 3,700;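 active means thallium flux slope above the same plate's solvent-control mean plus 3 SD in both duplicate wells; inconclusive means duplicate wells that disagreed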;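 further: run without ouabain in cells lacking the KCC2 cotransporter; slope of fluorescence scaled to its starting value between 10 and 20 s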
Active calls of the source: *; u = inconclusive; x = no result shown.

SMILES	Lmaj promast	ROMK mod	Insulin prom up	KCC2 mod	WT yeast gro inh	INS promoter inh	KCC2 secondary	KCC2 bumet counter	KCC2 secondary2	HEK293 Tl flux	KCC2 ouabain	HEK293 Tl flux2
Cc1onc(-c2ccccc2Cl)c1C(=O)N1CCN(c2ncccn2)CC1	-7.1	0.778	0.89	-0.173	-3.2	x	x	x	x	x	x	x
Oc1ccccc1/C=C/c1noc(-c2ccccc2O)n1	-4.9	1.1	-0.3	0.685	1.3	x	x	x	x	x	x	x
COc1ccc(-n2c(Cc3cccn3C)nnc2SCC(=O)Nc2ccc(F)cc2)cc1	-3.1	x	1.22	-3.11*	0.9	-10.0	0.00888	0.00502	0.0355	0.00722	0.019	0.0115
COc1ccc(OCCN2C(=O)NC(C)(c3ccc(C)cc3)C2=O)cc1 (stereo not given)	7.0	x	-0.07	4.04*	7.6	1.3	0.00805	0.00537	0.0339	0.00419	0.0189	0.0111
C/C(=N\NC(=S)Nc1cc(S(=O)(=O)N2CCOCC2)ccc1Cl)c1ccccc1F	71.5*	-0.245	-0.64	6.94*	9.0	-29.4	u	0.0249*	0.0302	0.0154*	0.0437*	0.01
O=C1N(Cc2ccc(F)cc2)CCN1c1ccc(F)cc1	5.5	0.309	-0.83	-3.34*	0.9	x	0.00665	u	0.0304	0.0112*	u	0.0116
C/C(=N\NC(=O)c1ccccc1O)C1C(=O)c2ccccc2C1=O	11.6	1.02	x	-3.84*	-16.7	47.8	0.00688	0.00548	0.0291	u	0.0151*	0.00896
CCCNC(=O)c1c(N)n(-c2ccc3c(c2)OCO3)c2nc3ccccc3nc12	-3.0	x	-0.98	0.846	x	30.8	x	x	x	x	x	x
O=C1NCN(CCO)CN1	x	x	-0.28	0.00978	x	x	x	x	x	x	x	x
CN(Cc1ccccc1)c1nc2c(c(=O)n(C)c(=O)n2C)n1CCSc1ncccn1	-1.8	x	-0.69	-1.08	10.5	x	x	x	x	x	x	x
CC(C1CC2CCC1C2)n1c(-c2cccs2)n[nH]c1=S (stereo not given)	x	x	-0.04	72.1*	x	x	0.0193	0.0823*	0.0416*	0.0342*	0.0413*	0.0318*
Cc1ccc2cc(C)c3nnc(SCc4ccc(C(=O)O)cc4)n3c2c1C	x	1.89	-1.41	3.14*	x	x	0.00681	0.00866*	0.0356	0.0108*	0.0232	0.0127*
CC(C)Oc1cccc(C(=O)C2CCCN(Cc3cnc(N4CCCC4)s3)C2)c1 (stereo not given)	36.8	-0.911	x	-1.43	33.8	-82.6	x	x	x	x	x	x
CC(=O)c1c(C)nc(-c2ccc(Cl)cc2)nc1N=CN(C)C	0.1	-1.23	-0.07	x	-11.8	-100.0	0.00535	0.00427	0.0326	0.00795	0.0192	0.0111
C=CCn1c(CNC(=O)c2cccs2)nnc1SCC(=O)c1ccc(Br)cc1	-5.5	x	x	-5.08*	-29.4	-91.7	0.00777	0.00507	0.0307	0.00654	0.0369*	0.0102
CC(C)CC(=O)NC(=S)Nc1ccc(N2CCOCC2)cc1	40.1	x	-0.45	-0.0232	18.3	-43.6	x	x	x	x	x	x
O=C1CN(C(=O)c2ccccc2)c2ccccc2N1	-4.3	x	0.23	x	2.3	-280.0	x	x	x	x	x	x
COc1cccc(NC(=O)Nc2nnc(CC(=O)NCc3ccccc3)s2)c1	x	x	-0.92	-0.626	x	x	x	x	x	x	x	x
CCCCC(=O)NC(=S)NNC(=O)c1ccc(Cl)cc1Cl	4.2	0.73	-0.58	33.2*	12.2	x	0.00988*	0.0692*	0.0398*	0.0476*	0.0568*	0.0285*
COc1c(OC(C)=O)ccc(/C=C/c2ccc3cccc(OC)c3n2)c1[N+](=O)[O-]	5.5	x	-0.45	-3.5	42.5	x	x	x	x	x	x	x
O=C(COC(=O)c1ccc(Sc2ccccc2)c([N+](=O)[O-])c1)NC1CCS(=O)(=O)C1 (stereo not given)	-6.5	0.291	0.46	-3.01	-7.5	-6.7	x	x	x	x	x	x
Cc1ccc(S(=O)(=O)Nc2ccc(S(=O)(=O)Nc3ncccn3)cc2)cc1	-4.4	0.988	1.43	x	-2.2	18.2	x	x	x	x	x	x
COc1cc(C(=O)NNC(=S)NC(=O)c2ccc(F)cc2)cc(OC)c1OC	x	0.231	x	6.54*	x	x	0.0114	0.015*	0.0333	0.0137*	u	0.0116
CC1(C)CC2(CCO1)C(Nc1ccccc1)=NC(=S)N2c1ccccc1 (stereo not given)	x	-0.655	-0.46	13.7*	x	x	0.0139*	0.034*	0.035	0.0205*	0.0291	0.0143*
CCOC(=O)C1CCCN(c2c(NCCCN(CC)c3ccccc3)c(=O)c2=O)C1 (stereo not given)	1.3	-0.602	0.33	4.57*	-3.0	x	0.00916	0.00664	0.0292	0.00677	0.05	0.0102
CCOC(=O)c1c(NC(=S)Nc2ccc(OC)cc2)sc2c1CCCCC2	-6.5	1.17	x	4.66*	-12.5	37.5	0.0112	0.0107*	0.0329	0.0119*	0.0227	0.0116
COc1ccc(CCN(Cc2cccs2)S(=O)(=O)c2ccc(-n3cnnn3)c(OC)c2)cc1OC	10.2	-0.287	x	0.822	-8.1	-7.2	x	x	x	x	x	x
CCOc1ccccc1N1CCN(C(=O)Nc2ccc(F)c(Cl)c2)CC1	46.9	x	0.2	x	51.8	-9.6	x	x	x	x	x	x
CCN(CC)CCNC(=O)c1ccc(NC(=O)c2ccc(F)cc2)cc1	2.1	-0.409	x	0.953	23.8	x	x	x	x	x	x	x
COc1ccc(/C=c2\s/c(=C\C(=O)C(C)(C)C)[nH]c2=O)cc1O	x	x	1.7	1.11	x	x	x	x	x	x	x	x

Assay outcomes (PubChem)
